Here are results for 51 molecules from ChEMBL document CHEMBL3988442, “University of Dundee, Small-Polar-MMV Screening Library” (2021).

Assay [1] concerns the target T1, Aspartate--tRNA(Asp/Asn) ligase (Mycobacterium tuberculosis (strain ATCC 25618 / H37Rv)) (UniProt P9WFW3). Note: in the data most compounds retested in dose-response had high values.
T1 sequence (whole entry): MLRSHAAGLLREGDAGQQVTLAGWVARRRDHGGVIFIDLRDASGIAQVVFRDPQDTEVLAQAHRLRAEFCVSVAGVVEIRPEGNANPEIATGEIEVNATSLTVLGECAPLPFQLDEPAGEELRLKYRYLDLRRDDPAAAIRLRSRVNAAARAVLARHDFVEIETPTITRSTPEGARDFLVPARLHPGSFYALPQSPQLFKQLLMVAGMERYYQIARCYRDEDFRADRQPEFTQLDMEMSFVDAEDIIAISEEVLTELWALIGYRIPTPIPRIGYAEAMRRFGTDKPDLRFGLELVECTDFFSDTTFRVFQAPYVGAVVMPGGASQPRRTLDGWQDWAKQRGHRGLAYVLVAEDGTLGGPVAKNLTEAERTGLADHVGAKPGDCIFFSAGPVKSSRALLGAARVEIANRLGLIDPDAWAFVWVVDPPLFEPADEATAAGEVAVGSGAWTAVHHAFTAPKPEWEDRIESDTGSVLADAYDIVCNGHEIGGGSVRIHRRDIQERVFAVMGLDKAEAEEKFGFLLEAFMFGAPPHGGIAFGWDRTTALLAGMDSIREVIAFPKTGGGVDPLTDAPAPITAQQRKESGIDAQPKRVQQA
Description: Assay for Asp RNA synthetase-1 from Mycobacterium tuberculosis. Particulars: 30 µM. In kind it is functional. Details: scale not given: direction of the effect not stated beside the values.

For assay [2], the target named is Shiga toxin 2 (Escherichia coli O157:H7) (UniProt P09385+P09386). Description: E. coli 0.157:H7 Shiga Toxin SOP - stx2 screening assay. In kind it is functional. Details: scale not given: direction of the effect not stated beside the values. Particulars: 30 µM.

As to `Cc1ccc(N2CCCC(NCC(=O)Nc3cc(C)no3)C2)nn1` (configuration not stated), the Percent Effect is -0.917% in assay [1] and -55.3% in assay [2].

Turning to `COC(=O)[C@H](C)NC(=O)c1cc(-c2cccc(Cl)c2)no1`, the Percent Effect was found to be 0.419% in assay [1] and 5.33% in assay [2].

As to `CC1CCN(CCNC(=O)c2cncnc2C(C)C)CC1`, the figures for the Percent Effect in assay [1] and in assay [2] were -2.54% and -18.7%, respectively.

`NC(=O)C1CN(C(=O)Nc2cc(Cl)cc(Cl)c2)CCO1` (configuration not stated): the Percent Effect in assay [1] stood at 1.82%; in assay [2], 8.74%.

Take `O=C1CCC2(CCN(Cc3cc(F)cc(F)c3)CC2)CN1CCO`: the Percent Effect in assay [1] was -0.529%; in assay [2], 6.69%.

On to `O=C(NCCNc1ccc(C(F)(F)F)cn1)c1ccc(Br)cc1F`, for which the results for the Percent Effect in assay [1] and in assay [2] were -0.778% and 38.5%, respectively.

For `CC(NC(=O)NCc1ccc(Cl)cc1)c1ccccn1` (configuration not stated), the figures for the Percent Effect in assay [1] and in assay [2] were 0.364% and -27.4%, respectively.

`Cc1nc[nH]c1CN1C[C@@H]2CC[C@H](C1)N(C(=O)CCNS(C)(=O)=O)C2`: the results for the Percent Effect in assay [1] and in assay [2] were -4.9% and -0.862%, respectively.

Regarding `Cc1cc(N2CCCN(C(=O)Cc3ccc(O)c(Cl)c3)CC2)ccn1`, the Percent Effect in assay [1] is 1.92%; in assay [2], -29.5%.

On to `Cc1nn(C)c(C)c1NC(=O)CN1CCCC1c1noc(C2CC2)n1` (configuration not stated), for which the Percent Effect in assay [1] was 5.58%; in assay [2], -27.4%.

`Cn1nc(C2CCN(C(=O)Cc3cccc(F)c3)CC2)c2cccnc21`: the Percent Effect is -2.81% in assay [1] and -7.51% in assay [2].

With `NC(=O)c1cc(C2CCCN(C(=O)CCc3cscn3)C2)n[nH]1` (configuration not stated), the figures for the Percent Effect in assay [1] and in assay [2] were -4.07% and -14.1%, respectively.

As to `COCC(=O)N1CCC2(CC1)CC(CC(=O)NC1CC1)c1ccccc12` (configuration not stated), the Percent Effect was -1.39% in assay [1] and 9.56% in assay [2].

As to `Cn1cccc1CN1CCC2(CCCN(C(=O)Cc3cccnc3)C2)C1` (configuration not stated), the Percent Effect was 4.47% in assay [1] and -14.5% in assay [2].

Regarding `O=C(N[C@@H]1CN(Cc2cccs2)[C@@H]2CCCO[C@@H]21)C1CC1`, the Percent Effect was 4.13% in assay [1] and -24% in assay [2].

`CCOC(=O)NC(CNC(=O)c1ccccn1)CC(C)C` (configuration not stated): the values for the Percent Effect in assay [1] and in assay [2] were -2.16% and -4.01%, respectively.

Consider `CCOCCCNC(=O)c1cc(C(C)C)nc(N2CCCCCC2)n1`, for which the Percent Effect in assay [1] is 1.1%; in assay [2], -56.1%.

For `CCc1nc(C2CCCN(C(=O)c3ccc(OC(C)C)nc3)C2)no1` (configuration not stated), the Percent Effect in assay [1] is -1.24%; in assay [2] it was 17.3%.

As for `Cc1nc(COCc2cnc3n2CCN(CC2CCC2)C3C)cs1` (configuration not stated), the Percent Effect in assay [1] was -6%; in assay [2], -3.62%.

Regarding `Cc1nn(C)c(N(C)C)c1CNCc1cccnc1-n1cncn1`, the Percent Effect in assay [1] is -4.35%; in assay [2], -5.81%.

As to `Cc1nc(C)n(CC2CN(c3ccc(C#N)cn3)CCO2)n1` (configuration not stated), the results for the Percent Effect in assay [1] and in assay [2] were 2.39% and 19.5%, respectively.

As for `O=C(Cn1nc2c(cc1=O)CCCC2)N[C@@H](Cc1ccccc1)C(=O)O`, the values for the Percent Effect in assay [1] and in assay [2] were 0.174% and -48%, respectively.

On to `Cn1cc(CN2CC[C@@H]3[C@@H](CCC(=O)N3CCc3c[nH]cn3)C2)cn1`, for which the values for the Percent Effect in assay [1] and in assay [2] were -1.44% and -37.6%, respectively.

Turning to `c1ccc2sc(CN3CCOC(Cn4cncn4)C3)nc2c1` (configuration not stated), the Percent Effect in assay [1] was -5.32%; in assay [2], 14%.

Turning to `Cc1cnc2n1CCN(C)C21CCN(C(=O)CC(C)C)CC1`, the Percent Effect in assay [1] is -4.25%; in assay [2], -6.62%.

For the molecule `CC(Cn1ccnc1)NC(=O)NCCc1ccc2c(c1)OCCO2` (configuration not stated), the Percent Effect in assay [1] was -0.516%; in assay [2], 2.84%.

As to `O=C(NCCCNCC1CNc2ccnn2C1)c1ccccc1` (configuration not stated), the Percent Effect in assay [1] is 0.0558%; in assay [2] it was -16.8%.

In the case of `CCCn1ccc(C(=O)N2CCC(C)CC2)n1`, the Percent Effect in assay [1] is 3.36%; in assay [2] it was -27.6%.

On to `CCc1c(C)nc2n(c1=O)CC(C(=O)Nc1nccs1)CS2` (configuration not stated), for which the Percent Effect is -3.8% in assay [1] and -29.4% in assay [2].

For `Cc1cc(CN(C)C(=O)C2CCCN(C(=O)c3cccs3)C2)no1` (configuration not stated), the Percent Effect in assay [1] was 5.71%; in assay [2], -56.4%.

For the molecule `COc1ncccc1CNC(=O)c1cccc(C)n1`, the Percent Effect in assay [1] is -1.63%; in assay [2] it was -24.7%.

In the case of `O=C(NCCNc1ncccn1)C1CCN(CC(F)(F)F)CC1`, the values for the Percent Effect in assay [1] and in assay [2] were 2.17% and 21.6%, respectively.

`COCCCC1CCCN(C(=O)CCc2cc(O)no2)C1` (configuration not stated): the Percent Effect in assay [1] is -7.41%; in assay [2] it was -0.726%.

Take `CCN(CC)c1ccc(C(=O)N(C)Cc2c(C)noc2C)cn1`: the Percent Effect stood at 3.51% in assay [1] and 32.5% in assay [2].

With `Cc1nn(C)c(N(C)C)c1CNCC(O)COc1ccc(F)cc1` (configuration not stated), the Percent Effect in assay [1] was -7.16%; in assay [2], 8.48%.

Turning to `Cc1nc(-c2cccc(C(=O)O)c2)cc(C2CCN(C(C)C)C2)n1` (configuration not stated), the Percent Effect was -4.63% in assay [1] and 4.12% in assay [2].

Take `Cc1cnn(CC2CCCN2Cc2coc(-c3ccccc3)n2)c1` (configuration not stated): the Percent Effect in assay [1] is -5.72%; in assay [2] it was -30.1%.

With `CC(C)NC(=O)N1CCN(S(=O)(=O)C2CC2)CC2(CC(=O)N(C)C2)C1` (configuration not stated), the Percent Effect is -1.56% in assay [1] and -20.5% in assay [2].

Consider `Cc1nc(N2CCN(C(=O)c3ccccc3)CC2)c2c(n1)c(C)nn2C`, for which the Percent Effect was -3.51% in assay [1] and -31% in assay [2].

With `Cc1cccc(C(=O)N2CCN(S(C)(=O)=O)[C@@H](C)C2)c1C`, the values for the Percent Effect in assay [1] and in assay [2] were -3.1% and -11.5%, respectively.

As to `Cc1ccc(OC2(C(=O)O)CCN(C(=O)c3nc(C)oc3C)CC2)cn1`, the Percent Effect in assay [1] was -2.19%; in assay [2] it was 0.158%.

Consider `CC(C)c1cnc(CNc2c(F)cccc2-n2cccn2)o1`, for which the Percent Effect in assay [1] was -0.919%; in assay [2], 9.22%.

`Cc1oncc1C(=O)N1CCC2(CC1)CC(c1ccccc1)C(=O)N2C` (configuration not stated): the Percent Effect in assay [1] was -1.78%; in assay [2] it was -15.3%.

In the case of `CS(=O)(=O)c1ccc(NC(=O)N2CCc3sccc3C2)cn1`, the Percent Effect in assay [1] is 5.08%; in assay [2], -38%.

Turning to `CC(C)c1nc(C2CCCN2CC(=O)Nc2nncs2)no1` (configuration not stated), the Percent Effect in assay [1] was -6.57%; in assay [2], 9.9%.

Turning to `CN(C)C(=O)CC1CC2(CCNCC2)c2cc(F)ccc21` (configuration not stated), the results for the Percent Effect in assay [1] and in assay [2] were 2.15% and 1.21%, respectively.

`Cc1nc(C2CCCN(C(=O)c3ccc(N4CCCC4)nc3)C2)no1` (configuration not stated): the Percent Effect in assay [1] is -2.58%; in assay [2] it was -1.41%.

With `O=C(NCC1CCOC1)c1ccc(OCC(F)(F)F)nc1` (configuration not stated), the Percent Effect in assay [1] is -2.12%; in assay [2], -17.6%.

For `Cc1nc(C)n(CC2CCCN(c3ncnc4sccc34)C2)n1` (configuration not stated), the Percent Effect in assay [1] amounted to 1.08%; in assay [2], 21.2%.

Consider `COc1ccc(F)cc1C(C)NC(=O)Cn1ccc(=O)n(C)c1=O` (configuration not stated), for which the values for the Percent Effect in assay [1] and in assay [2] were 0.602% and -12.8%, respectively.

Consider `O=C(c1ccco1)N1CCOCC2(C1)CN(c1ccccc1)C(=O)CO2` (configuration not stated), for which the Percent Effect was 8.44% in assay [1] and 2.61% in assay [2].
